Source: PubChem BioAssay (several laboratories)
NPR2 activator: human GC-B receptor activators, primary screen, HEK293 GC-B cells, cGMP TR-FRET, EC30 CNP; 0% at EC30 CNP, 100% saturating CNP; activation, % at 10 µM; actives 0.11% (n = 370,000); AID 1920062, 2024;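 active = activation at 10 µM reaching about 35% in either raw or pattern-adjusted values, limit read from the data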
GC-A act: GC-A stimulated cGMP production enhancers – HEK293 GC-A cells, cGMP TR-FRET, EC30 ANP, primary screen; activation, % at 10 µM; 0% at EC30 ANP, 100% saturating ANP; AID 1671463, 2021; Atrial natriuretic peptide receptor 1 (Homo sapiens), P16066; actives 0.14% (n = 370,000); in the data active = activation above about 40%
V-ATPase pHluor: regulators of yeast V-ATPase proton pumping, primary screen, pHLuorin cytosolic pH fluorescence | response, % at 10 µM | AID 504577, 2011 | S. cerevisiae | actives 0.37% (n = 350,000); in the data active = response mostly above about 7.3%, no sharp cut-off; inactive = mostly below about 5.4%; also: actives read high
Rce1 inhib: yeast Rce1p protease inhibitors, primary screen, biochemical, fluorescence, cell-free homogeneous. CAAX prenyl protease 2 (Saccharomyces cerevisiae (strain ATCC 204508 / S288c)), Q03530. yeast membranes, quenched prenylated peptide cleavage fluorescence. calls only. actives 0.27% (n = 290,000). AID 2563, 2010;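 active = fall in fluorescence gain of 50% or more versus controls, with final raw signal at or below 3038400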;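 also: plate controls were neutral control wells for no effect and wells lacking membranes for full effect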
NSD2 HMT inh: NSD2 histone methyltransferase inhibitors, primary screen, biochemical, AlphaScreen, single concentration, set 2. Histone-lysine N-methyltransferase NSD2 (Homo sapiens), O96028. NSD2 peptide methylation, 120 min. inhibition, % at 12.5 µM. actives 0.54% (n = 310,000). AID 743445, 2014; in the data active = inhibition above about 50%
Efflux pump inh: inhibitors of Candida efflux pumps in yeast, primary screen, S. cerevisiae, Nile Red, multiplex; actives 0.44% (n = 330,000); S. cerevisiae Candida pump triplex; inhibition, % at 10 µM; AID 485275, 2010;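 active = plate passing quality check with inhibition over a set limit, or well fluorescence over plate mean plus 4 SD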;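 also: Nile Red retained in pooled yeast measured as flow cytometry median fluorescence; 0% = buffer negative control and 100% = Enniatin B positive control; higher means more Nile Red kept so more efflux inhibition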
* marks the source's active call; other numbers are inactive results; i = inactive; nt = not tested or not shown; + = active, no number. Only some compounds are listed: those with a hit (about 1.6% of all), similar ones and a draw of the others.

SMILES | NPR2 activator | GC-A act | V-ATPase pHluor | Rce1 inhib | NSD2 HMT inh | Efflux pump inh
O=C1[C@@H]2Cc3c([nH]c4ccccc34)C(c3ccc(Cl)cc3)N2C(=O)CN1CCO (stereo not given in full) | -19.7 | -44.7 | 0.3 | i | 1.2 | 0.0
Cc1ccc(N=Nc2ccc(O)c(P(=O)(c3ccccc3)c3ccccc3)c2)cc1 | -3.7 | 49.8* | 2.2 | i | -1.2 | 0.3
CCOc1cc(/C=C/c2cccc[n+]2C)ccc1OCC(=O)Nc1ccc(C)cc1 | -1.4 | -1.9 | 1.4 | i | 12.1 | 0.0
Nc1cccc2nc3ccccc3cc12 | nt | nt | -5.3 | + | nt | 0.4
Oc1c(N=NC(=S)Nc2ccccc2F)c2ccccc2n1Cc1ccccc1F | 1.1 | 3.2 | -0.3 | + | -1.5 | -0.4
C[C@H]1[C@@H](NC(=O)c2ccc(Cl)cc2)CC[C@@]23CCCN2C(=O)CCC[C@@H]13 | 1.4 | 1.6 | nt | nt | nt | nt
CCOc1cc(N2CCOCC2)c(OCC)cc1NC(=O)Cn1[nH]c(=O)c2ccccc2c1=O | 35.7* | 25.9 | 2.1 | i | -0.2 | -0.1
COc1ccc(-c2nn(-c3ccccc3)cc2N)cc1 | -2.2 | 3.2 | -0.8 | i | 62.7* | 0.0
CCOC(=O)c1[nH]c2ccc(OC)cc2c1NC(=O)CN1CCSCC1 | -3.1 | 2.7 | 24.9* | nt | 0.4 | 0.0
COc1ccc(CC(=O)OCC(=O)Nc2ccc(Br)cc2)cc1 | -1.2 | 1.2 | 2.3 | + | 2.8 | 0.1
C=CCn1c(SCC(=O)Nc2c(C)n(C)n(-c3ccccc3)c2=O)nc2ccccc2c1=O | 3.2 | -2.9 | 5.3 | nt | -2.4 | 0.0
NS(=O)(=O)c1ccc(NC(=O)/C=C/c2cn(-c3ccccc3)nc2-c2cccc(Cl)c2)cc1 | -5.9 | -7.4 | 6.4 | + | 0.5 | -0.2
N#Cc1ccc(Cn2ccc3ccc(-c4ccc5ccn(C(=O)C6CCCCC6)c5c4)cc32)cc1 | 7.4 | 2.9 | nt | nt | nt | nt
Cc1cc(C(=O)CSc2cccc[n+]2[O-])c(C)n1-c1ccc(OC(F)F)cc1 | 0.7 | 5.4 | -3.0 | i | 1.4 | -0.2
CC(=O)OC12CCCN(C1)/C(=C/c1cccc(N(C)C)c1)C2 (stereo not given) | -5.3 | -1.7 | nt | nt | nt | nt
CCC(C)(C)c1ccc(OCCCC[n+]2cccc(C)c2)c(C(C)(C)CC)c1 | -11.7 | 10.6 | 1.7 | + | 6.2 | nt
c1ccc(C2CCCN(Cc3nc(CC4CC4)no3)CC2)cc1 (stereo not given) | 0.6 | 4.1 | 1.2 | i | -2.5 | -0.3
C=CCNC(=S)Nc1c(C(=O)OC)[nH]c2cc(OC)ccc12 | 35.8* | 19.7 | -1.4 | i | -0.3 | 0.0
COC(=O)c1[nH]c2cc(OC)ccc2c1NC(=O)c1c(F)cccc1F | -0.7 | -3.5 | 2.9 | i | -0.5 | 0.0
CCCC[C@H]1C2CC(OC(=O)Nc3ccc4c(c3)OCO4)C(C2)[C@H]2CCCCN21 (stereo not given in full) | 1.2 | 4.4 | nt | nt | nt | nt
O=C1CCC[C@H]2C[C@H](NCc3ccc(Cl)cc3)CC[C@]23CCCN13 | -0.8 | -2.1 | nt | nt | -1.2 | nt
CCCCn1c(-c2sccc2C)n[nH]c1=S | -6.4 | -4.8 | -2.2 | + | -1.0 | 0.2
O=C(CSCC(=O)N1CCCCC1)Nc1nc(-c2ccc(Cl)s2)cs1 | -1.6 | 43.4* | -4.6 | i | nt | -0.1
Cc1cc(C)cc(C(=O)OCCN2CCN(C3CN(Cc4cn(Cc5ccccc5F)nn4)S(=O)(=O)C3)CC2)c1 (stereo not given) | 2.6 | 3.1 | nt | nt | nt | nt
NC(=S)N/N=C/c1ccc(C23CC4CC(CC(C4)C2)C3)cc1 | nt | nt | nt | nt | nt | 0.6*
SMILES | NPR2 activator | GC-A act | V-ATPase pHluor | Rce1 inhib | NSD2 HMT inh | Efflux pump inh
Nc1nc(Nc2ccccc2)nc(NCc2ccco2)c1[N+](=O)[O-] | 11.2 | 47.0* | -8.3 | i | 12.1 | -0.1
Clc1ccccc1-c1nnc2sc(-c3ccc4c(c3)OCO4)nn12 | -3.1 | 4.2 | 15.8* | i | 1.9 | 0.0
CCOC(=O)/C(C#N)=C1/C=CN(Cc2ccccc2)C=N1 | 1.5 | -4.7 | 3.3 | i | 0.3 | 0.0
O=C(CCl)NC1CCCCN(Cc2ccc(OC(F)(F)F)cc2)C1=O (stereo not given) | 7.8 | 1.3 | nt | nt | nt | nt
C=CCn1c(-c2ccc(Cl)cc2Cl)csc1=Nc1ccc(NC(C)=O)cc1 | nt | nt | nt | nt | 7.3 | nt
COC1=C(Nc2ccccc2OC)C(=O)c2ccccc2C1=O | 3.6 | -2.8 | -6.5 | i | 74.2* | 0.0
CCOc1ccccc1NC(=O)c1ccc(OCC)c([N+](=O)[O-])c1 | -7.2 | 0.4 | -4.6 | i | -1.2 | 0.1
O=C1CCC[C@H]2C[C@H](NCc3cccnc3)CC[C@]23CCCN13 | -1.4 | 1.2 | nt | nt | nt | nt
O=C(NC1CCCCN(Cc2ccc(OC(F)(F)F)cc2)C1=O)c1cccc(C(F)(F)F)c1 (stereo not given) | -1.2 | -1.6 | nt | nt | nt | nt
O=C(O)CCCn1cc(NC(=O)COc2ccccc2[N+](=O)[O-])cn1 | 4.9 | -1.1 | 0.8 | i | 4.7 | 0.1
O=C(C1CCN(c2ncnc3c2sc2cccc(F)c23)CC1)N1CCN(Cc2ccc(F)cc2)CC1 | 0.3 | 6.9 | nt | nt | -3.9 | nt
Cc1ccc(Nc2nc(N)c([N+](=O)[O-])c(NCc3ccco3)n2)cc1 | 18.1 | 41.5* | -2.8 | i | 3.4 | -0.3
COc1cccc(-c2cc(C(F)(F)F)n3ncc(S(=O)(=O)c4ccccc4)c3n2)c1 | -4.8 | -6.4 | -6.1 | + | 0.5 | 0.2
O=C(CCC(=O)c1cccs1)Nc1ccccc1F | 3.5 | -1.1 | 19.4* | i | -3.4 | 0.0
Cc1cc(C=O)c(C)n1-c1ccc(N2CCCCC2)c([N+](=O)[O-])c1 | -1.6 | -2.1 | 6.3 | i | 64.7* | -0.2
O=[N+]([O-])c1c(Nc2ccccn2)cc(Cl)c2nonc12 | 43.2* | 49.6* | 33.0* | i | 3.5 | 11.1*
CCOc1ccc(S(=O)(=O)N2CCC(C(N)=O)CC2)c2ccccc12 | 2.5 | 1.3 | 21.9* | nt | nt | 0.0
O=C(Nc1nc2ncccn2c1-c1ccc(C(F)(F)F)cc1)c1ccccc1 | -1.6 | 3.2 | nt | nt | nt | nt
Nc1ccc(C(=O)n2c3ccccc3c3ccccc32)cc1 | -9.4 | 49.5* | -1.4 | i | -0.8 | 0.0
O=C(CCN1CCN(c2ccccc2)CC1)c1ccc(Br)cc1 | -0.1 | 40.1* | 8.3 | i | 13.0 | -0.1
CCOc1ccccc1NC(=O)COC(=O)C(CC(C)C)N1C(=O)C2CC=CCC2C1=O (stereo not given) | -0.2 | 1.3 | 1.1 | i | -2.6 | 0.3
COc1ccc(C2c3c(ncn(Cc4ccco4)c3=N)Oc3ccc4ccccc4c32)cc1 (stereo not given) | 1.4 | 0.0 | 2.7 | i | -1.3 | 1.4
Cc1ccc(-n2c(=O)c3ccccc3n(CC(=O)NCc3ccco3)c2=O)cc1 | 2.8 | 1.0 | -0.2 | i | 4.7 | -0.1
O=[N+]([O-])c1ccc(O)c(/C=N/n2cnnc2)c1 | 4.9 | -3.1 | 1.1 | i | 0.4 | 0.0
